Screening results (PubChem BioAssay)
FAS TE block: blocks the thioesterase domain of human fatty acid synthase; recombinant FAS-TE, OMFH fluorogenic substrate, fluorescence endpoint; inhibition, % at 15 µM; hit rate 0.67% among 360,000; AID 602261;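 active = compounds whose normalised, plate-corrected inhibition of enzyme fluorescence in the single-dose primary screen is 50% or more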;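 note: 0% = DMSO with enzyme and 100% = substrate without enzyme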
Target sequence (P49327 whole entry, looked up, the tested form may be a part): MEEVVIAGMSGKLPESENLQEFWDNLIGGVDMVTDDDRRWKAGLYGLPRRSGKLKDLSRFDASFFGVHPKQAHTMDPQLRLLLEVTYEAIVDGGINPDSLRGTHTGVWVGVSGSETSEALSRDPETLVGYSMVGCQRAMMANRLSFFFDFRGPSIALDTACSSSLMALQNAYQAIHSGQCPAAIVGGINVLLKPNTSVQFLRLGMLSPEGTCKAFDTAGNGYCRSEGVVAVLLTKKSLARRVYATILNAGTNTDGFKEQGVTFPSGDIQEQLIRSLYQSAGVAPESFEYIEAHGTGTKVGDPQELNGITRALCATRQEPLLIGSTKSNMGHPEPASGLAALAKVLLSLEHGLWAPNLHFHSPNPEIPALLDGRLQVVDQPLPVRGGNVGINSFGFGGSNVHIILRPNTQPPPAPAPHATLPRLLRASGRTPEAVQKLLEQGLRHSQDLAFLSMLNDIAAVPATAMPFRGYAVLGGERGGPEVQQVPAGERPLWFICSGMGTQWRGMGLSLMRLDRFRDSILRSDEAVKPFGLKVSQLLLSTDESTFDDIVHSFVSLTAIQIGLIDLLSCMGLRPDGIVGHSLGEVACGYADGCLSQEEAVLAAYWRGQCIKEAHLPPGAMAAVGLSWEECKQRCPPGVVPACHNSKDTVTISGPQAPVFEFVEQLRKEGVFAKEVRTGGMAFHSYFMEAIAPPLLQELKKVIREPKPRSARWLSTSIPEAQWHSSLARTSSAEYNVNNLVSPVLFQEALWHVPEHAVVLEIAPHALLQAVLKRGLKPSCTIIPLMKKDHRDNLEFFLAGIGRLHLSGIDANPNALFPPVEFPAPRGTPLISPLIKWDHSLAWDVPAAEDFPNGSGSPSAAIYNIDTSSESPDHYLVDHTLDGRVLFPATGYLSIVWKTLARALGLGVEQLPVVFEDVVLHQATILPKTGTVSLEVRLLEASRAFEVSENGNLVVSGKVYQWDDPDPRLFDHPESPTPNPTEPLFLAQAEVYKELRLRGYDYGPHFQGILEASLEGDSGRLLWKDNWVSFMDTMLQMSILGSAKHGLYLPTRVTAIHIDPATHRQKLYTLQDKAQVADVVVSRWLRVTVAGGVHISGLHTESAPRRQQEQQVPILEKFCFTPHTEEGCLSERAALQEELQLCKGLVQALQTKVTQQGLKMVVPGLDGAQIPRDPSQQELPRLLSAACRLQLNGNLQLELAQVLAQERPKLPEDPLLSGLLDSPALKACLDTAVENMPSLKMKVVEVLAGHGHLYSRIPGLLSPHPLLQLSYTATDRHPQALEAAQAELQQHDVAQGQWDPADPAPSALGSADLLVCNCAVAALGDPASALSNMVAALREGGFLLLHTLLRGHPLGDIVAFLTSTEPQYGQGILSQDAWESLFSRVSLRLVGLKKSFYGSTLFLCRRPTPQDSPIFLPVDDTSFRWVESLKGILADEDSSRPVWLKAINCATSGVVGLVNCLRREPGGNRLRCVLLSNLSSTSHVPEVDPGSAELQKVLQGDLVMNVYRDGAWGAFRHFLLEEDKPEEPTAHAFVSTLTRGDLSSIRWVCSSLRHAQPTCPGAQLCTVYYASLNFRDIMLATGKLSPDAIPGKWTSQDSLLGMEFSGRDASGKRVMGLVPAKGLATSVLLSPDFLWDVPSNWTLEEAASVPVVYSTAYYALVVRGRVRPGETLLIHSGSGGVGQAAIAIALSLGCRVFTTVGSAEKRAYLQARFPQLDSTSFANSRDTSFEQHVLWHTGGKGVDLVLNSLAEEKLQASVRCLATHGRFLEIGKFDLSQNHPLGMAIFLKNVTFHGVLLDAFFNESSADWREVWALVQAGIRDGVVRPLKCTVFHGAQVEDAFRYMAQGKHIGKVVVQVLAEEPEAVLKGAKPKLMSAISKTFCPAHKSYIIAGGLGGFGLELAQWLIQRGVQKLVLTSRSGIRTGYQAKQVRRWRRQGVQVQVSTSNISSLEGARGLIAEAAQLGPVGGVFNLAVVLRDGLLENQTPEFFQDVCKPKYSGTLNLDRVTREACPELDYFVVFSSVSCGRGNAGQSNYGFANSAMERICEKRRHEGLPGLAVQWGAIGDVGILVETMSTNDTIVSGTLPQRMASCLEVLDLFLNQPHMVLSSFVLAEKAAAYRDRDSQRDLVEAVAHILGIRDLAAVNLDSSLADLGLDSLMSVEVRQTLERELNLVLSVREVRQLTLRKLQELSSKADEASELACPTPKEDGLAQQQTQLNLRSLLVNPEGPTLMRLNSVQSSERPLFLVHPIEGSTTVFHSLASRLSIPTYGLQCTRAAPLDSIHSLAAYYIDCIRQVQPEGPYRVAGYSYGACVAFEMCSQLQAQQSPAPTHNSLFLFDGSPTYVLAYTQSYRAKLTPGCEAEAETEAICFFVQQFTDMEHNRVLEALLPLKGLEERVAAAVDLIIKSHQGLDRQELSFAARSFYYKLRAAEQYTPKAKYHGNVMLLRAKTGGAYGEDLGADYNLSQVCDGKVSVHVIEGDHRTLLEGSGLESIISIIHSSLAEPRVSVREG
NRP1-CendR mod: NRP-1/CendR interaction modulation | FAM-RPARPAR peptide binding to NRP-1, fluorescence polarization | O14786 | AID 602438 | inhibition, % at 25 µM | hit rate 0.85% among 360,000;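 active = inhibition or corrected inhibition above about 18%, plus a signal ratio from 0.5 to 1.5, limit read from the data, passing the limit was not always enough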
CRFBP-R2 block: antagonists of CRF-binding protein/CRF-R2 receptor complex. hit rate 0.59% among 350,000. AID 588475. inhibition, % at 11.8 µM. HEK293 CRF-R2/CRF-BP, CRF-induced calcium fluorescence;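 active = inhibition of the ligand-induced calcium signal above about 50% at the single tested concentration, limit read from the data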
Myeloid diff MLP: compounds promoting myeloid differentiation; ER-HoxA9 myeloid progenitors, lysozyme-GFP differentiation, flow cytometry; calls only at 10 µM; hit rate 1% among 360,000;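 active = normalized GFP-positive differentiation at or above the plate's own cutoff, the solvent-only control mean plus 3 SD; inconclusive = no clear call, values can overlap the other calls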;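 note: cells exposed to compound for four days before flow analysis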
NadD inh: NadD (S. aureus) enzyme inhibition; purified NadD enzyme, colorimetric absorbance read-out; inhibition, % at 20 µM; hit rate 0.78% among 360,000; in the data active = inhibition above about 26%
NadD conf: confirmation of Staphylococcus aureus NadD inhibitors | hit rate 13% among 2,000 | purified S. aureus NadD, colorimetric enzyme assay | shares compounds with NadD inh | inhibition, % at 20 µM | AID 624309; in the data active = inhibition mostly above about 42%, no sharp cut-off; inactive = mostly below about 42%
Numbers without * were called inactive; i = inactive; ? = inconclusive; nt = no result shown; + = active, no number. This is a sample that favours compounds with a hit; in the whole collection about 3.6% have one here.

SMILES	FAS TE block	NRP1-CendR mod	CRFBP-R2 block	Myeloid diff MLP	NadD inh	NadD conf
O=C(Nc1nnc(-c2ccc3c(c2)OCCO3)o1)c1ccc(Cc2ccccc2)cc1	-3	-14	-4	i	48*	8
N#CCC(=O)Nc1ccc(C(=O)OCC(=O)Nc2ccc3ccccc3c2)cc1	6	-26	2	i	46*	40
Cc1cccc(NC(=O)c2nc[nH]c2C(=O)NCCCCCCNC(=O)c2[nH]cnc2C(=O)Nc2cccc(C)c2)c1	10	4	-10	i	37*	4
CC(C)(C)S(=O)N1Cc2cc(C(=O)NCc3ccc(Oc4ccccc4)cc3)nc(-c3cccc(-c4cc5ccccc5o4)c3)c2[C@H]1CCO (stereo not given in full)	-18	-5	nt	i	35*	23
O=C(c1ccc2c(c1)[nH]c(=S)n1c3ccccc3nc21)N1CCN(c2cccc(Cl)c2)CC1	6	-2	-6	i	39*	9
CCC(C)N(C(=O)Cn1cnc2c1c(=O)n(C)c(=O)n2C)C1CCS(=O)(=O)C1 (stereo not given)	-8	13	-9	i	-4	nt
CCN(CC)C(=O)COC(=O)c1cc(-c2ccco2)nc2ccccc12	-4	-8	11	i	31*	21
COc1ccc(-c2nn(-c3ccccc3)cc2C=O)cc1[N+](=O)[O-]	6	12	6	i	-4	nt
COc1ccc(-c2noc(C3CCCN(S(=O)(=O)c4cccc(Cl)c4)C3)n2)cc1OC (stereo not given)	47	-3	-9	i	-15	nt
Cc1ccccc1OCc1nnc(SCC(=O)Nc2ccc3nc(SCC(=O)Nc4ccccc4)sc3c2)n1C	-6	-31	12	i	32*	3
N#Cc1cccnc1N1CCN(C(=O)c2cccc3c2C(=O)c2ccc(-c4ccc(F)cc4OCc4ccccc4)cc2S3(=O)=O)CC1	20	-16	-4	i	31*	0
Fc1cc(F)c(F)c(SCCc2ccncc2)c1F	2	2	-50	i	25*	10
O=C1NC[C@H](Cc2ccc(O)cc2)N(C[C@@H]2CCCN2C[C@H](Cc2ccc(O)cc2)N2C[C@H](Cc3ccccc3)N(CC3CCCCCC3)C(=O)C2=O)C1=O	23	4	nt	i	45*	40
CCOC(=O)N1CCC(N2CCN(c3ccccc3)CC2)CC1	-4	0	13	nt	-22	nt
Cn1c2ccccc2c(=O)c2cc(C#CC3=CCCCC3)ccc21	-2	-41	5	i	32*	9
CNC(=O)NNC(=O)c1csc(-c2ccc(C(F)(F)F)cc2Cl)n1	-3	2	-10	i	-1	nt
Cn1ccnc1C(=O)c1cc(SCC(=O)NCc2ccccc2)nc2ccccc12	0	-4	-10	i	9	nt
CCN(CC)S(=O)(=O)c1cc(NC(=O)COC(=O)c2ccc(NC(=O)CC#N)cc2)ccc1C	11	-4	-11	i	33*	14
NS(=O)(=O)c1ccc(CCNC(=O)CCCCCn2c(=S)[nH]c3ccc(Br)cc3c2=O)cc1	6	-11	-20	i	31*	37
Clc1ccc2nc(C(Cl)(Cl)Cl)[nH]c2c1	-6	2	17	i	-6	nt
CC(OC(=O)C1CCN(S(=O)(=O)c2ccccc2)CC1)C(=O)Nc1ncc(Cl)cc1Cl (stereo not given)	0	-2	0	i	3	nt
Cn1c(=O)c2[nH]c(CCc3ccncc3)nc2n(C)c1=O	-9	4	6	i	1	nt
COc1ccc(C2CCCCCN2C(=O)C2CCN(S(=O)(=O)c3ccc(C)cc3)CC2)cc1 (stereo not given)	3	-10	3	i	-7	nt
CC(C)c1cccc(-c2ccc3c(c2)S(=O)(=O)c2cccc(C(=O)NCc4ccccc4)c2C3=O)c1	-2	1	4	i	18	nt
Cc1cc(C)nc(NS(=O)(=O)c2ccc(NC(=O)CN3C(=O)S/C(=C\c4ccccc4)C3=O)cc2)n1	2	-18	23	i	41*	44
SMILES	FAS TE block	NRP1-CendR mod	CRFBP-R2 block	Myeloid diff MLP	NadD inh	NadD conf
CC(C)(C)c1ccc(OCC(=O)Nc2ccc3c4c(cccc24)C(=O)NC3=O)cc1	-3	8	-13	+	34*	2
CC(C)Oc1ccc(CN2CCC2(C)C(=O)Nc2cnc3ccccc3c2)cc1 (stereo not given)	18	8	nt	i	-7	nt
Cc1noc(C)c1NC(=O)Nc1cccc2c1O[C@@H](CN(C)C)[C@@H](C)CN([C@H](C)CO)C2=O	-6	10	-4	i	-4	nt
COc1ccc(/C(C)=N/NC(=O)c2nnn(-c3nonc3N)c2CN(C)c2ccccc2)cc1	-2	12	1	?	3	nt
Cc1[nH]c2ccccc2c1/C=C/c1nc2ccccc2c(=O)n1-c1ccc([N+](=O)[O-])cc1	15	0	-1	i	34*	7
COc1ccc(NC(=O)CSc2nc3nc(-c4cccs4)cc(C(F)(F)F)c3c(=O)[nH]2)c(OC)c1	6	-16	45	i	40*	60*
C/C(=N\NC(N)=S)C1=CCC2C3CC[C@H]4CC(O)CC[C@]4(C)C3CC[C@]12C (stereo not given in full)	4	8	-17	?	36*	12
CCNC(=O)C1(C)CCN(C(=O)c2cccc(C#N)c2)C1 (stereo not given)	-8	-3	nt	i	-6	nt
Cc1c(=O)n(OCc2ccccn2)c2ccccc2[n+]1[O-]	-8	-1	-3	i	3	nt
O=C(CCS(=O)(=O)c1ccccc1)N1CCCc2ccccc21	-5	14	7	i	0	nt
CCn1c2ccccc2c2cc(NC(=O)CSc3nccc(=O)[nH]3)ccc21	-35	-22	11	i	41*	50*
O=C1NC[C@H](Cc2ccccc2)N(C[C@H]2CCCN2C[C@H](Cc2ccc(O)cc2)N2C[C@H](Cc3ccc(O)cc3)N(CC3CCCCCC3)C(=O)C2=O)C1=O	22	6	3	i	33*	34
NC(=O)[C@H]1CC2(CC(c3cccc(NC(=O)CC(c4ccccc4)c4ccccc4)c3)=NO2)CN1C(=O)CC(c1ccccc1)c1ccccc1 (stereo not given in full)	46	18	1	i	42*	19
O=C(Nc1ccccc1)O[C@@H]1C[C@H]2CCCC(=O)N3CC[C@@H](C1)[C@@H]23	-11	10	-1	i	4	nt
CC(C)CC(C(=O)Nc1oc(-c2ccccc2)c(-c2ccccc2)c1C#N)N1C(=O)c2ccccc2C1=O (stereo not given)	48	-11	3	i	36*	13
Cc1noc(C)c1S(=O)(=O)Nc1ccc2c(c1)C(=O)N([C@H](C)CO)C[C@H](C)[C@@H](CN(C)S(=O)(=O)c1ccccc1)O2	-12	3	-4	i	-2	nt
Cc1c(NC(=O)/C(C#N)=C/c2ccc(-c3cccc(Cl)c3)o2)c(=O)n(-c2ccccc2)n1C	-2	4	22	i	11	nt
COc1ccccc1NC(=S)NC(=O)c1c(-c2ccccc2Cl)noc1C	18	5	-15	i	-6	nt
